Experimental findings from ChEMBL document CHEMBL3988442, “University of Dundee, Small-Polar-MMV Screening Library” (2021) are described below.

What all share (parameters): scale not given: direction of the effect not stated beside the values
The target in experiment [1] is Protein translocase subunit SecA (Escherichia coli (strain K12)) (UniProt P10408). The experiment is described as follows: Assay to Identify E. coli SecA ATPase Inhibitors. In kind it is functional. The note with it: 30 µM.
In experiment [2] the target is T1, Ubiquitin-activating enzyme e1, putative (Leishmania donovani (strain BPK282A1)) (UniProt E9BSI1).
T1 sequence (whole entry): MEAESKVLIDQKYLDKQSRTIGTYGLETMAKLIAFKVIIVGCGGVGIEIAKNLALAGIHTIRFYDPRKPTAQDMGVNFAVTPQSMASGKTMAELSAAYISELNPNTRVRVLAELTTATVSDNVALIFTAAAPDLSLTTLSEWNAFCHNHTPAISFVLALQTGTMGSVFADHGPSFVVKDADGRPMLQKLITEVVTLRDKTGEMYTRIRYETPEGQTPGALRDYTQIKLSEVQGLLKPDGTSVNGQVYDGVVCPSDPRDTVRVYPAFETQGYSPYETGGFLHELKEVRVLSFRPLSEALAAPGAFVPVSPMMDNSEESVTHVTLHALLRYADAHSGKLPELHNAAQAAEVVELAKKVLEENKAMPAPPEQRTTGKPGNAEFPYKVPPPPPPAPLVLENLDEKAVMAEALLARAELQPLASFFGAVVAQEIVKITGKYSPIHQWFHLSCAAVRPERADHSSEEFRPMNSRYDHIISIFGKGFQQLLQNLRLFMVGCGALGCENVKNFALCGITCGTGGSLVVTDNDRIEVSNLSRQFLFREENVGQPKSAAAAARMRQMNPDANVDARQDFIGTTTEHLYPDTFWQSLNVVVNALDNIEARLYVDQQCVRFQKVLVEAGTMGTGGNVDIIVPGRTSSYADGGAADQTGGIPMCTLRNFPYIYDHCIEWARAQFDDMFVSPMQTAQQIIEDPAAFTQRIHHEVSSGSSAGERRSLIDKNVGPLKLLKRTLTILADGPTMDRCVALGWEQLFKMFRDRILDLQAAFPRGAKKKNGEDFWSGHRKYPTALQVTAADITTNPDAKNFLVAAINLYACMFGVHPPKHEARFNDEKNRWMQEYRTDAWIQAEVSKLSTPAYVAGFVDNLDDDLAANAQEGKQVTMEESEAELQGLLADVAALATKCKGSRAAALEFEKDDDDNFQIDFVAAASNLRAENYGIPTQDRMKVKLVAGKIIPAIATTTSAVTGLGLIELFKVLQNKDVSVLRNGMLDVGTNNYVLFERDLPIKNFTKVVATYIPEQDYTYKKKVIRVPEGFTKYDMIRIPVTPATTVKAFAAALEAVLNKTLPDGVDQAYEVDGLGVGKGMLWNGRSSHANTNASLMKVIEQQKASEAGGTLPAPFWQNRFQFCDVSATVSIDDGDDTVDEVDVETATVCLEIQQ
Description: Leishmania donovani Ubiquitin Activating Enzyme (LdE1). In kind it is functional. To be noted: 30 µM.

The target of experiment [3] is AMP-activated protein kinase, AMPK (Homo sapiens) (UniProt P54646+O43741+P54619+Q9UGJ0+Q9Y478+Q13131+Q9UGI9). The experiment is described as follows: AMP-dependent Kinase enzyme assay. An in vitro enzyme assay that detects ADP turnover that is directly proportional to AMPK activity. This uses naive AMPK that is activated during the assay with MK-8722. The note with it: 30 µM. It is filed as functional.

Experiment [4] deals with Sialic acid-binding Ig-like lectin 9 (Homo sapiens) (UniProt Q9Y336). The experiment is described as follows: Hs-Siglec9 ALPHAscreen SOP 20170721. The note with it: 10 µM. Background: In Alpha technology, singlet oxygen from a donor bead excites a nearby acceptor bead.
Sialic acid-binding Ig-like lectin 9 (Homo sapiens), sequence (Q9Y336 whole entry): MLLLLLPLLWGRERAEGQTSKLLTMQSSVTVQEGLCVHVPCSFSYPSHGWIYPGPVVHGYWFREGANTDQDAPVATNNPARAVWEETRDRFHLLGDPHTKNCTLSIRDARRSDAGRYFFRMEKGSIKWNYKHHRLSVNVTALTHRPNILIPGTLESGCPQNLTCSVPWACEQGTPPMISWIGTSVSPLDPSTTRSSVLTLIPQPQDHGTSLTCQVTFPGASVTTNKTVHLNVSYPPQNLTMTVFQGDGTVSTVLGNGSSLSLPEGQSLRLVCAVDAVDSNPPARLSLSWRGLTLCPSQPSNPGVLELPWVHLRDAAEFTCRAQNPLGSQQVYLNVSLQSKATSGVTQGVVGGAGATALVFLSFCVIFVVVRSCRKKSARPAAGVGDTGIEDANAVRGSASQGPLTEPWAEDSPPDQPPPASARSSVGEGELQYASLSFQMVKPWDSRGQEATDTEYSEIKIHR
In a further experiment the test system is Trypanosoma cruzi. The experiment is described as follows: Trypanosoma cruzi phosphomannomutase and mannose-1-phosphate guanylyltransferase assay. The note with it: 10 µM. In kind it is functional.
Experiment [5] concerns the target T2, Arginase-2, mitochondrial (Homo sapiens) (UniProt P78540).
T2 sequence (whole entry): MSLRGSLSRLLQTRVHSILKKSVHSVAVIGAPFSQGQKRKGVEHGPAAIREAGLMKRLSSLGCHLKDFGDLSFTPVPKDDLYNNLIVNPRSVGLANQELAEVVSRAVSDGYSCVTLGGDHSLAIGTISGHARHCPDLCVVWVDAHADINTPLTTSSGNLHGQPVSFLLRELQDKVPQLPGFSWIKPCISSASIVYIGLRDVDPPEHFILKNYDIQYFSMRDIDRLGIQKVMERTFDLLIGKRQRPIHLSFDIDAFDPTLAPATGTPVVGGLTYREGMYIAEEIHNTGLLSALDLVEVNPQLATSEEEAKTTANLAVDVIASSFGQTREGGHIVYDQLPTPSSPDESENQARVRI
Description: in vitro enzyme assay to detect the production of urea directly proportional to the activity of Arginase II. Further: in the data most compounds retested in dose-response had high values. The note with it: 33.3 µM. In kind it is functional.

The target in experiment [6] is T3, Proteasome subunit beta (Trypanosoma cruzi) (UniProt O96673).
T3 sequence (whole entry): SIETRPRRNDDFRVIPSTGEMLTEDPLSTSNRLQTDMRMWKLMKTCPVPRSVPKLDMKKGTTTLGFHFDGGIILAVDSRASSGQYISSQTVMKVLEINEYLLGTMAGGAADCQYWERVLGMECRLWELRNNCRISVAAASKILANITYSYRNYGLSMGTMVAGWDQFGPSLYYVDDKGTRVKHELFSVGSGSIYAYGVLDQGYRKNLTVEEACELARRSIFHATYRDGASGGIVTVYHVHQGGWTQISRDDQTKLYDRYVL
Description: Trypanosoma cruzi proteasome chymotrypsin-like activity (TcProtChymo) assay. Further: in the data most compounds retested in dose-response had high values. It is filed as functional. The note with it: 9.37 µM.

For the next experiment, the species on record is Homo sapiens. Description: To identify inhibition of the IFN signalling (Jak-Stat) pathway via expression of an eGFP reporter gene under the control of an IFN-stimulated response element (ISRE) containing MxA promoter. To be noted: 30 µM. It is filed as functional. For orientation: A reporter such as luciferase makes a cellular process visible.
The target of experiment [7] is T4, Tyrosyl-tRNA synthetase, putative (Trypanosoma cruzi (strain CL Brener)) (UniProt Q4DSP6).
T4 sequence (whole entry): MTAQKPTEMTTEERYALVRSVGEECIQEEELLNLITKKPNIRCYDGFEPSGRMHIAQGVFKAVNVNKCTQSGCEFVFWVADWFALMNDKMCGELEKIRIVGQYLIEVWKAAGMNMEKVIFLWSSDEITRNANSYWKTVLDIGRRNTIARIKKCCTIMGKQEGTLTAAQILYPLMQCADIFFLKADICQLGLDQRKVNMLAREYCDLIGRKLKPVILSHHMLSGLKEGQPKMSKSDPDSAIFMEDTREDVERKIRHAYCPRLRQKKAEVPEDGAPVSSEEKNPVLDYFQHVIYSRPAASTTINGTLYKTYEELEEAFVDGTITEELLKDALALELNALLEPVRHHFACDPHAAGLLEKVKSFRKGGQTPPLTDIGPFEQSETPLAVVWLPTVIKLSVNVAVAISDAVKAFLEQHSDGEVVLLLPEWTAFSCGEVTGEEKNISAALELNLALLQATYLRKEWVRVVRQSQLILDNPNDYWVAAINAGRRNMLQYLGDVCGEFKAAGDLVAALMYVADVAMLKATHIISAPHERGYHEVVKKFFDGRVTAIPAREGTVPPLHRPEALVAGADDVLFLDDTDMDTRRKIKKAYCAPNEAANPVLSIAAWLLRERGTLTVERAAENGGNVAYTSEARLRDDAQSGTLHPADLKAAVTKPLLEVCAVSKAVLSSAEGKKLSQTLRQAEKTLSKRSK
The experiment is described as follows: Trypanosoma cruzi tyrosyl tRNA synthetase (TcYRS) _High Tyrosine SOP. Further: in the data most compounds retested in dose-response had high values. The note with it: 30 µM. It is filed as functional.

Experiment [8] concerns the target T4, Tyrosyl-tRNA synthetase, putative (Trypanosoma cruzi (strain CL Brener)). The experiment is described as follows: Trypanosoma cruzi tyrosyl tRNA synthetase (TcYRS) SOP. In kind it is functional. The note with it: 30 µM.
Experiment [9] has as its target Chromo domain-containing protein 1 (Saccharomyces cerevisiae (strain ATCC 204508 / S288c) (Baker's yeast)) (UniProt P32657). Description: ScCHD-1 Enzyme Inhibition Assay. Further: in the data most compounds retested in dose-response had high values. It is filed as functional. The note with it: 30 µM.

For some of these results: Measured potencies and affinities stand elsewhere.

Chromo domain-containing protein 1 (Saccharomyces cerevisiae (strain ATCC 204508 / S288c) (Baker's yeast)), sequence (P32657 whole entry, the tested form may be a part): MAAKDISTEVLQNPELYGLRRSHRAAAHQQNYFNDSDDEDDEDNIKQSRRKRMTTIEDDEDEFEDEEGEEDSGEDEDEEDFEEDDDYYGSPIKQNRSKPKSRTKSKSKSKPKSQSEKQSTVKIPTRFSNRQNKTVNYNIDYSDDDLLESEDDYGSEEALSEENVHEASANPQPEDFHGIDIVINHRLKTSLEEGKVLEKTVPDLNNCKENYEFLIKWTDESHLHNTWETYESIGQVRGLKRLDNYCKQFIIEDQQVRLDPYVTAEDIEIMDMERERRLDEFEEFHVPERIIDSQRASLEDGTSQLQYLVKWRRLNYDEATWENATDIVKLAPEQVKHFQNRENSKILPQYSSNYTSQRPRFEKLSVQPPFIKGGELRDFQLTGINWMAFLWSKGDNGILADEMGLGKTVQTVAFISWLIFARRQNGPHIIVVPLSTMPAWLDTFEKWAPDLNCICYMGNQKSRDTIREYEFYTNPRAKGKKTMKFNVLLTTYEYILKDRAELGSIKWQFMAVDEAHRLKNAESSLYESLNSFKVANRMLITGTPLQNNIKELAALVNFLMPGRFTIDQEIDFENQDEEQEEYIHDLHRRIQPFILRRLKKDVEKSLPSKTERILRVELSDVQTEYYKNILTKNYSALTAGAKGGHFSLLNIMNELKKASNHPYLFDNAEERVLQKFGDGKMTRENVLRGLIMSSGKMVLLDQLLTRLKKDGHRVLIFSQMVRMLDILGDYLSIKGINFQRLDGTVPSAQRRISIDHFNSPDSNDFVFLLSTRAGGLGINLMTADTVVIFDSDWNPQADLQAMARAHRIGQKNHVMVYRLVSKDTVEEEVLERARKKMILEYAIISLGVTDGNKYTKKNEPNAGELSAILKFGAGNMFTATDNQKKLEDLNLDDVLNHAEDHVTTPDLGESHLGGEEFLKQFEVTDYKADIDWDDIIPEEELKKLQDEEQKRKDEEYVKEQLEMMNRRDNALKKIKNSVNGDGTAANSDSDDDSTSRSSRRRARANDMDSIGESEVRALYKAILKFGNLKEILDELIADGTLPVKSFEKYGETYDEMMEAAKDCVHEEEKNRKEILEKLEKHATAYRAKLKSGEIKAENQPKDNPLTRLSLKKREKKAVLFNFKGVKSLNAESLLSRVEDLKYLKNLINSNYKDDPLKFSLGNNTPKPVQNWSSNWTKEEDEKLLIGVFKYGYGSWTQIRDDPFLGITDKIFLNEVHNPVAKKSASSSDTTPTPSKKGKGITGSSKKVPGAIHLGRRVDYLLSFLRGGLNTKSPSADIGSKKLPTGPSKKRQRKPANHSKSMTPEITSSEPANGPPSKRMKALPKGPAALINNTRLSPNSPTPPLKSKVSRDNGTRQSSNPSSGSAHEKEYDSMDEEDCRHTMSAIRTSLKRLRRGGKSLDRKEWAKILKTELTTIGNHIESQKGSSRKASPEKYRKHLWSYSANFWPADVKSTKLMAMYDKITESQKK
Protein translocase subunit SecA (Escherichia coli (strain K12)), sequence (P10408 whole entry): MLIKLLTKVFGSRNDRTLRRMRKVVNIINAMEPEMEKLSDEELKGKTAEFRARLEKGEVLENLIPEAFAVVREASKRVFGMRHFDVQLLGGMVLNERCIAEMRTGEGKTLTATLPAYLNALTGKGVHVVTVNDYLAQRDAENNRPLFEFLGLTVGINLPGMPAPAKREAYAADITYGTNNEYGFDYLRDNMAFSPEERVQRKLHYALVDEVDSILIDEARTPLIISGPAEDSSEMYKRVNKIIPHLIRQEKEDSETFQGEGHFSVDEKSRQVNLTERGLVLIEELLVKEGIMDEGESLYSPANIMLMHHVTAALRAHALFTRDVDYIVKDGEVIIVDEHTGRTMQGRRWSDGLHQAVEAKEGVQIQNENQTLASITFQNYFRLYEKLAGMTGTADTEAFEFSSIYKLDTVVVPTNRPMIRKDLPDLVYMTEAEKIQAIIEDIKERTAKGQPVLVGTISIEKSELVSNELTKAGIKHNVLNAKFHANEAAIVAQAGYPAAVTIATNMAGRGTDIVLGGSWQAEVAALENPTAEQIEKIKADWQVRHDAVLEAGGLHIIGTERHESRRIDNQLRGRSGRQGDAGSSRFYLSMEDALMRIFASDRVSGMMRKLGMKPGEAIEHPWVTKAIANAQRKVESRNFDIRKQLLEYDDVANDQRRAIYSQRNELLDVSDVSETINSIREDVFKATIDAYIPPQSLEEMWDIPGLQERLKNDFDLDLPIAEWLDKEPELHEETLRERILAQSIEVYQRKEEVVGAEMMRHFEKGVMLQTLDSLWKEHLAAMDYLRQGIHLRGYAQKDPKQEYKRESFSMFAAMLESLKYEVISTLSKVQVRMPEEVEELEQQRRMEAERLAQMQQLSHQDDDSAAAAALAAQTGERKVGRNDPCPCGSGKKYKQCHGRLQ

Turning to `COc1cccc(CCC2CCCN(C(=O)C3=NN(C)C(=O)CC3)C2)c1` (stereo unspecified), the Percent Effect in experiment [1] was -0.975%; in experiment [2], -10.8%; in [3], -2.43%; in [4], -1.4%; in the experiment with Trypanosoma cruzi, -3.28%; in [5], 0.952%. Besides, the Percent Effect is 3.79% in [6]; 6.9% in the experiment filed under Homo sapiens; 3.7% in experiment [7]; 4.88% in experiment [8]; -1.44% in experiment [9].
Consider `CS(=O)(=O)N1CCN(CC(O)COc2ccc(F)cc2)CC1` (stereo unspecified), for which the Percent Effect is -0.431% in [1]; 10.4% in experiment [2]; 2.55% in experiment [3]; -2.66% in [4]; -4.02% with Trypanosoma cruzi; 0.632% in experiment [5]. The Percent Effect is 11.4% in experiment [6]; 26.8% in the experiment listed under Homo sapiens; 2.86% in experiment [7]; 21.2% in [8]; -16.1% in experiment [9].
With `CCCn1c(C)cc(C(=O)CN2C(=O)c3ccccc3CS2(=O)=O)c1C`, the Percent Effect in experiment [1] was 2.47%; in [2], -18.9%; in [3], -2.92%; in experiment [4] it was 7.94%; with Trypanosoma cruzi, 0%; in [5] it was 1.91%. In addition, the Percent Effect in [6] is 14.7%; in the experiment listed under Homo sapiens, 21.2%; in [7] it was -10.1%; in experiment [8], 0%; in experiment [9], 8.3%.
On to `CC(C)c1cc(NC(=O)CN2CCc3cncnc3C2)on1`, for which the Percent Effect in experiment [1] is -5.41%; in experiment [2], 10.4%; in experiment [3], -22.4%; in [4] it was 3.99%; with Trypanosoma cruzi, 1.31%; in experiment [5], -5.34%. Moreover, the Percent Effect in experiment [6] is 4.39%; in the experiment listed under Homo sapiens, -5.17%; in experiment [7] it was 16.5%; in experiment [8], 21.9%; in experiment [9], -6.84%.
Take `CC1CN(Cc2nccn2C)CCN1c1ccc2nncn2n1` (stereo unspecified): the Percent Effect in experiment [1] is -5.26%; in experiment [2] it was 10.4%; in [3], -8.38%; in experiment [4], 12.5%; with Trypanosoma cruzi it was 5.62%; in [5], 2.85%. Further, the Percent Effect in experiment [6] was 9.29%; in the experiment listed under Homo sapiens, 7.44%; in experiment [7] it was 5.83%; in experiment [8], 21.9%; in [9], -9.26%.
With `CN1CCC(Oc2ccc(NC(=O)c3cccc(Cl)c3)cc2)CC1`, the Percent Effect in [1] is -5.92%; in [2] it was 0%; in experiment [3], 6.08%; in experiment [4] it was 4.72%; with Trypanosoma cruzi it was 3.05%; in experiment [5], 19.3%. The Percent Effect in experiment [6] is 10.2%; in the experiment filed under Homo sapiens it was 12.9%; in [7] it was -5.38%; in experiment [8], 1.24%; in experiment [9] it was -3.75%.
As to `CCN(CC)CCNc1ncc(-c2cc(C)no2)c(-c2ccoc2C)n1`, the Percent Effect in experiment [1] was -7.13%; in experiment [2], 20.3%; in experiment [3], 6.82%; in [4], 3.2%; with Trypanosoma cruzi, 2.77%; in experiment [5] it was -3.94%. For the same compound, the Percent Effect was 8.74% in experiment [6]; 0.0946% in the experiment listed under Homo sapiens; 5.38% in [7]; 14.3% in [8]; -20.7% in experiment [9].
With `COc1cc(C(=O)N2CCCC(CNS(C)(=O)=O)C2)cc(OC)c1C` (stereo unspecified), the Percent Effect in [1] is -5.54%; in [2], 13.5%; in experiment [3], 77.8%; in experiment [4], -1.48%; in the experiment on Trypanosoma cruzi it was 2.74%; in [5], 0.802%. In addition, the Percent Effect was 1.26% in experiment [6]; 11% in the experiment listed under Homo sapiens; 7.39% in experiment [7]; 16.1% in [8]; -4.09% in experiment [9].
For the compound `O=C(NCc1nncn1-c1ccccc1)C1CC(=O)N(CC2CC2)C1` (stereo unspecified), the Percent Effect is -6.4% in [1]; 5.41% in experiment [2]; -8.14% in experiment [3]; 7.22% in [4]; -3.3% in the experiment with Trypanosoma cruzi; 24.4% in [5]. For the same compound, the Percent Effect in [6] is -0.901%; in the experiment listed under Homo sapiens, 8.14%; in experiment [7] it was 3.45%; in experiment [8], 3.7%; in [9], -2.19%.
As for `Cn1ccc(C(=O)N2CCC(Cc3cnc4[nH]ccc4c3)CC2)n1`, the Percent Effect in [1] is -2.94%; in [2], 6.76%; in [3], 13%; in experiment [4], 2.89%; in the experiment with Trypanosoma cruzi, -0.395%; in experiment [5], 1.16%. Moreover, the Percent Effect was 7.64% in experiment [6]; 7.58% in the experiment filed under Homo sapiens; 4.3% in experiment [7]; 14.3% in experiment [8]; -4.7% in experiment [9].
`O=C(COc1coc(CN2CCCCC2)cc1=O)Nc1ccccc1Cl`: the Percent Effect in experiment [1] was -4.47%; in [2], 4%; in [3], 6.82%; in [4] it was 3.14%; with Trypanosoma cruzi, -2.16%; in [5], -8.28%. The Percent Effect in experiment [6] is 12.2%; in the experiment filed under Homo sapiens, -3.22%; in experiment [7], 10.6%; in [8], 12.8%; in [9], 0.706%.
